The record followed here is PubChem BioAssay (NCI).

Several values for one entry are separate records, joined by “and”; a condition that tells them apart may be missing. Equal entries are not always repeated. This is part of a sample that, as a whole, favours compounds with a hit. Of some 83,000 tested, about 20% had one in any assay.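 Compound tested at a single concentration for 48 hours in 96-well plates; a percent growth value below 10 was scored as active.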 A number with no mark means an inactive call. Activity calls are given as the source filed them.

For this assay, the system named is MDA-MB-468 breast. Put plainly: NCI-60 one-dose screen, 48 h (100 = growth as untreated, 0 = no growth, -100 = all killed). The note with it: 10 µM unless noted. As for the experimental part: Growth inhibition of the MDA-MB-468 human Breast tumor cell line is measured as a screen for anti-cancer activity. Cells are grown in 96 well plates and exposed to the test compound for 48 hours. Compounds are tested at a single concentration, which is 10^-5 M for most compounds. The reported endpoint is percent growth (GI% or GIPRCNT), where numbers from 0 - 100% represent growth inhibition, and numbers from -100% - 0 represent cell death. For example, a value of 40 represents 60% growth inhibition. A value of 0 means no net growth occurred over the course of the experiment. A value of -40 indicates 40% of cells at the beginning of the experiment died by the end of the experiment. A value of -100 means all cells are dead at the end of the experiment.
NCI-60 Human Tumor Cell Lines Screen was performed using the standard one-dose NCI protocol, which is described in more detail at https://dtp.cancer.gov/discovery_development/nci-60/default.htm.
Compounds with GIPRCNT values below 10 were considered active. Activity score was based on GIPRCNT using the following formula: […]
Score is 0 for GIPRCNT values of 100 or above, 50 for GIPRCNT values of 0, and 100 for GIPRCNT values of -100.
As to `COc1ccc(C2=NN(c3ccccc3)C(c3sc(N(CCCl)CCCl)nc3Cl)C2)cc1` (stereo not given), the growth is 69.3%. As for `Clc1ccc(N2COOC3(OOC2)C2CC4CC(C2)CC3C4)cc1`, the growth is 65.3%. The result for `[Cl][Hg][c]1cc(Br)cc(Br)c1` reads 7.71% (active); that for `O=C(O)c1ccccc1N(CCO)CCCl`, 95.1%. As to `COc1ccc2c(c1)c(-c1nc(-c3cn(C)c4ncccc34)cs1)cn2CCCCN1CCCCC1`, the growth was -2.69% (active). On to `C=CCOC(=O)C(Br)CC` (stereo not given), for which the growth is 98%. `Cc1nnc([S-])o1.[Au+].c1ccc([PH+](c2ccccc2)c2ccccc2)cc1`: the growth is -6.44% (active).

Consider `C[C@]12CCc3sc(-c4ccccc4O)nc3C1=CC[C@@H]1[C@@H]2CC[C@]2(C)C(=O)CC[C@@H]12`, for which the growth was 106%. In the case of `O=C1NC(=O)C(=Cc2cn(CCCCCCn3c4ccccc4c(=O)c4ccccc43)c3ccccc23)C(=O)N1` it was -26% (active); in that of `CO[C@H]1[C@H](O[C@@H]2C[C@@H]3C/C=C/C(=O)O[C@@H](CO)C[C@H](O)[C@@H]4C[C@H](C)[C@H](C/C=C\C=C\[C@H](C)C[C@H](C2)O3)O4)O[C@@H](C)[C@H](O)[C@H]1O`, -4.8% (active); in that of `CN1CCc2cc3c(cc2C1O)OCO3` (stereo not given), 99.4% and 108%. In the case of `Cc1cc([N+](=O)[O-])c2ccccc2[n+]1[O-]` it was -55.7% (active); in that of `C[C@]12CC[C@H]3[C@@H](CCC4=CC(=O)CC[C@@H]43)[C@@H]1CC[C@@H]2OC(=O)N(CCCl)N=O`, -22.1% (active); in that of `CCC[CH2][Sn]1([CH2]CCC)[O]C(=O)c2cccc([N+](=O)[O-])c2C(=O)[O]1`, -79.4% (active). The result for `C=CC1CN2CCC1CC2C(O)c1ccnc2ccccc12` (stereo not given) reads 107%.

`CCNc1nc(Cl)nc(NCC)n1`: the growth was 106%. In the case of `Cc1c(O)c(CN(CCCl)CCCl)cc(CN(CCCl)CCCl)c1O` it was 84.4%; in that of `Oc1c(Br)cc(Br)cc1Br.[Cu+2]`, 102%. Consider `COc1cc([C@@H]2c3cc4c(cc3[C@H](OC(C)=O)[C@H]3COC(=O)[C@@H]23)OCO4)cc(OC)c1OC`, for which the growth is -40.2% (active). As for `O=[N+]([O-])c1ccccc1N1CCNCC1`, the growth was 113%. Consider `Oc1ccc(Br)cc1CN1CCN(Cc2ccc(Cl)cc2)CC1`, for which the growth is 95.9%. In the case of `COC(=O)C1CC2c3ccccc3C1c1ccccc12` (stereo not given) it was 93.1%; in that of `O=C(CCc1ccco1)NC1CCN(CC2(c3ccc(Cl)cc3)CCC2)CC1`, -11.5% (active); in that of `Oc1c(Cl)cc(Cl)c2ccccc12.[Cu+2]`, 101%.

As for `CC(=O)N(C)C1=Nc2ccc(Cl)cc2C(c2ccccc2)=[N+]([O-])C1`, the growth is 111%. As for `CC(=O)O[C@H]1C(=O)[C@@]2(C)[C@H]([C@H](OC(=O)c3ccccc3)[C@]3(O)C[C@H](OC(=O)[C@H](OC(=O)OC[C@H]4COC(C)(C)O4)[C@@H](NC(=O)c4ccccc4)c4ccccc4)C(C)=C1C3(C)C)[C@]1(OC(C)=O)CO[C@@H]1C[C@@H]2O`, the growth is -16.3% (active). Take `O=S(=O)(F)c1ncnc2nc[nH]c12`: the growth is 96.1%. `O=[N+]([O-])c1ccc(OP(=O)(CCl)N(CCCl)CCCl)cc1` (stereo not given): the growth is 101%.

Turning to `CC1(C)CN1P(=O)(N1CC1(C)C)N1CC1(C)C` (stereo not given), the growth was 106%.

Take `CN(C)C(=S)SSC(=S)N(C)C`: the growth was 96.6% and 108%. The result for `CC/C(=C/c1ccc(OC)cc1OC)[N+](=O)[O-]` reads -6.94% (active); that for `COc1ccc(Nc2ccnc3cc(Cl)ccc23)cc1CN(CCCl)CCCl`, -58.6% (active); that for `Cc1cc(N=Nc2ccccc2C)ccc1N`, 64.5%. On to `Cn1cnnc1[S-].[Au+].c1ccc([PH+](c2ccccc2)c2ccccc2)cc1`, for which the growth is -49.1% (active). In the case of `O=C(CCF)c1ccc(O)cc1` it was 108%; in that of `COC(=O)[C@@H](C)C[C@H](Cc1ccccc1)NC(=O)c1csc([C@@H](C[C@H](C(C)C)N(C)C(=O)C2(NC(=O)[C@H]3CCCCN3C)CCC2)OC(C)=O)n1`, 7.04% (active). On to `CC(=O)O[C@@H]1C[C@H]2O[C@@H]3C=C(C)CC[C@]3(C)[C@]1(C)[C@]21CO1`, for which the growth is 39.3%. In the case of `C=CC12CCN(CC1)C(C(O)c1ccnc3ccc(OC)cc13)C2` (stereo not given), the growth was 11.6%. The result for `CC1=C(O)[C@@](C)(CCCCC[C@H](C)CCCCc2ccc(O)cc2)OOC1=O` reads 113%; that for `O=C([O][Hg][CH2]C1COCC([CH2][Hg][O]C(=O)c2ccccc2)O1)c1ccccc1` (stereo not given), 22.7%.
